Assay results: PubChem BioAssay AID1026 (Columbia University Molecular Screening Center, 2008)
Activity calls are given as the source filed them. No rule for the calls is given here.

Molecular target: Bifunctional epoxide hydrolase 2 (Homo sapiens) (UniProt P34913)
Assay: sEH inhibitor concentration-response potency, dose response, biochemical, human sEH, fluorescence, Infinite200 (AID 1026)
Conditions: recombinant human sEH, fluorogenic substrate, at 0.2 µM, stronger effect = higher value

Sequence of Bifunctional epoxide hydrolase 2 (Homo sapiens) (P34913 whole entry, looked up): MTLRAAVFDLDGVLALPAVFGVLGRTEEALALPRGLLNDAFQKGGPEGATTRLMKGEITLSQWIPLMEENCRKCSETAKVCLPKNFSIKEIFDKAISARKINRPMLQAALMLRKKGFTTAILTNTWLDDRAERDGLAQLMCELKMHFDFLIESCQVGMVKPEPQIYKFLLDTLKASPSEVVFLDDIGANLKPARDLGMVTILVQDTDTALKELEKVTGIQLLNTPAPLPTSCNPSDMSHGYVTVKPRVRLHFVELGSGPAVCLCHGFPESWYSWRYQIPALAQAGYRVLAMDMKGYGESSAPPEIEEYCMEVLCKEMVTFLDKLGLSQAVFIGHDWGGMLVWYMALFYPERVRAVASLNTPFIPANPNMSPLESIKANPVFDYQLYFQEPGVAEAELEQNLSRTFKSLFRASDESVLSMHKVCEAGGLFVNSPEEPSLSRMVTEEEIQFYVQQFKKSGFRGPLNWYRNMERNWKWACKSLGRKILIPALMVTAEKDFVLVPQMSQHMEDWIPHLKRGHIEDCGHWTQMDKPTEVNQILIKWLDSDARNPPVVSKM

SMILES	inhibition
O=C(NCCC1=CCCCC1)c1ccc(F)c(S(=O)(=O)N2CCOCC2)c1	60.6% (inactive)
CC(C)(C)n1nnnc1CN1CCC(NC(=O)NC2CCCCC2)CC1	70.3% (inactive)
CCc1ccc(/C=N/NC(=O)c2ccc(OC3CCCC3)cc2)s1	65.8% (inactive)
O=C(CN1C(=O)c2ccccc2S1(=O)=O)Nc1ccc(S(=O)(=O)N2CCCCC2)cc1	49.9% (inactive)
Cc1ccc(S(=O)(=O)N2CCCC(C(=O)NCCC3=CCCCC3)C2)cc1 (stereo not given)	35.1% (inactive)
Cc1ccccc1C(=O)N1CCC(C(=O)Nc2ccc(S(=O)(=O)N(C)C(C)C)cc2)CC1	50.3% (inactive)
CCc1cccc(NC(=O)NC2CCCCC2)c1	70.5% (inactive)
CCCCC(CC)CNC(=O)C1CCCN(S(=O)(=O)c2cnc[nH]2)C1 (stereo not given)	49.9% (inactive)
CC(Cc1cccs1)NC(=O)Nc1cccc(Cl)c1 (stereo not given)	51.7% (inactive)
O=C(Nc1ccc2c(c1)nc1n2CCN(C2CCCCC2)C1)NC1CCCCC1	72.7% (inactive)
CCc1ccc(NC(=O)Nc2ccc3c(c2)N(C)C(=O)CS3)cc1	61.2% (inactive)
O=C(NCc1ccc2c(c1)OCO2)C1CCN(c2ccc(S(=O)(=O)N3CCCC3)cc2)CC1	52.2% (inactive)
CCOc1ccc(NC(=O)Nc2ccc(N(C)C(C)=O)cc2)cc1	54.1% (inactive)
Cn1c(C(=O)N2CCCC(C(=O)NCCCSC3CCCCC3)C2)cc2sccc21 (stereo not given)	49.4% (inactive)
Cc1ccccc1C(=O)N1CCN(c2ccc(NC(=O)CSc3ccc(Cl)cc3)cc2)CC1	60.1% (inactive)
CC(Cc1cccs1)NC(=O)Nc1ccc(Cl)cc1 (stereo not given)	60.6% (inactive)
CCOc1ccc(NC(=O)NCCCSC2CCCCC2)cc1	54.6% (inactive)
CCCCCC(=O)Nc1ccc2oc(-c3ccncc3)nc2c1	31.2% (inactive)
CCOC(=O)c1sc(NC(=O)c2ccc(C)s2)cc1C	59.1% (inactive)
NNC(=O)c1cccc(COc2cccc(Br)c2)c1	37.1% (inactive)

SMILES	inhibition
CC(=O)NC(=S)Nc1ccc(NC(=O)COc2ccc(Cl)cc2Cl)cc1	44.2% (inactive)
O=C(Nc1cccc(C(F)(F)F)c1)N1CCC(c2nc(-c3ccc(F)cc3)no2)CC1	68.4% (inactive)
O=C(NCc1ccc2c(c1)OCO2)C1CCN(Cc2cnn(-c3ccccc3)c2-n2cccc2)CC1	57.2% (inactive)
COc1ccc(N2CCC(CNC(=O)Nc3cccc(OC)c3)C2)cc1 (stereo not given)	44.5% (inactive)
O=C(CCCN1C(=O)c2ccccc2C1=O)Nc1ccc(S(=O)(=O)N2CCCCC2)cc1	58% (inactive)
Cc1ccc(CCNC(=O)C2CCCN(S(=O)(=O)c3cccc4nsnc34)C2)cc1 (stereo not given)	-5.2% (inactive)
COc1ccccc1NS(=O)(=O)c1cccc(C(=O)N/N=C(\C)c2ccc(-n3ccnc3)cc2)c1	46.4% (inactive)
Cc1cc2cc(CNC(=O)NC3CCCCC3)ccc2[nH]1	60% (inactive)
CCN(CCNC(=O)C1CCN(Cc2nc(-c3ccc(Cl)cc3)oc2C)CC1)c1ccccc1	36.3% (inactive)
C/C(=N\NC(=O)Cc1cccn1C)c1cccc2ccccc12	40.4% (inactive)
CCCC(=O)Nn1cnc2c(c1=O)C1(CCCCC1)Cc1ccccc1-2	71.2% (inactive)
O=C(NCCC1=CCCCC1)C1CCCN(S(=O)(=O)c2ccccc2)C1 (stereo not given)	48.7% (inactive)
CS(=O)(=O)N(Cc1ccc(C(=O)NCCSCc2ccco2)cc1)c1ccccc1	53.6% (inactive)
O=C(Nc1cccc(F)c1)NC1CC2CCCC(C1)N2C1CC1 (stereo not given)	58.4% (inactive)
O=C(NC1CCCCC1)N1CCCC(c2nc(-c3cccs3)no2)C1 (stereo not given)	65.8% (inactive)
O=C(Nc1ccc(OC(F)F)cc1)Nc1cccc(C(F)(F)F)c1	63.2% (inactive)
CC(NC(=O)CSc1nnc(-c2cccc(S(=O)(=O)N3CCCCC3)c2)o1)C12CC3CC(CC(C3)C1)C2 (stereo not given)	66% (inactive)
CCn1c(C(=O)N2CCC(C(=O)NCCCSC3CCCCC3)CC2)cc2sccc21	61.7% (inactive)
O=C(NCCSCc1ccco1)Nc1cccc(Cl)c1	46.2% (inactive)
CCc1c(C)nc2ncnn2c1N1CCC(C(=O)NCc2ccc3c(c2)OCO3)CC1	41% (inactive)
